Data taken from article PMC8384837, “Expanding the binding specificity for RNA recognition by a PUF domain”.

Experiments:
Assay in all cases: yeast three-hybrid, YBZ-1, SC-Leu-His + 0.5 mM 3-AT, 4 days
Conditions in all cases: tags: N-Gal4 AD-HA kept; label: inside an RPR1-promoter hybrid RNA with tandem MS2 sites; ssRNA
PUM1 PUF domain R3-NSL = PUM1 PUF domain R3-NSL (Homo sapiens, UniProt Q14671 828-1176, C935N;R936S;Q939L)
Procedure, shortened: (§1)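 The interaction score is the log change in how often each variant appears, from input to selection. Frequencies came from PCR-amplified, Illumina-sequenced repeat regions of Pumilio-1 PUF domain libraries grown in strain YBZ-1 (LexA–MS2 coat fusion, HIS3 reporter) alongside matching RNA elements. Input plates were SC-Leu and selection plates were SC-Leu-His + 0.5 mM 3-AT, each for four days, and the log2 calculation used a pseudocount of 1 where a variant was absent.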

PUM1 PUF domain R5-KGC = PUM1 PUF domain R5-KGC (Homo sapiens, UniProt Q14671 828-1176, C1007K;R1008G;Q1011C)
PUM1 PUF domain R5-KGC, sequence (Q14671 828-1176 C1007K/R1008G/Q1011C): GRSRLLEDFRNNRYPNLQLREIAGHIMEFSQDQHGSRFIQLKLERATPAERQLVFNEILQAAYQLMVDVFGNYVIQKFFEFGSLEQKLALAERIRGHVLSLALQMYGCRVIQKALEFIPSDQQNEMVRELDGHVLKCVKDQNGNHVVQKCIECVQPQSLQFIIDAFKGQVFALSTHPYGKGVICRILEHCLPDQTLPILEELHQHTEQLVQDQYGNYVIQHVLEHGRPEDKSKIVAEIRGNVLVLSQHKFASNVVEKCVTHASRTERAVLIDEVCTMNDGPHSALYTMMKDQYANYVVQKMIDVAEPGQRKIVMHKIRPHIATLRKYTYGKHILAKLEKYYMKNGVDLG
Procedure, shortened: as §1

PUM1 PUF domain R7-GWD = PUM1 PUF domain R7-GWD (Homo sapiens, UniProt Q14671 828-1176, S1079G;N1080W;E1083D)
PUM1 PUF domain R7-GWD, sequence (Q14671 828-1176 S1079G/N1080W/E1083D): as the sequence (Q14671 828-1176 C1007K/R1008G/Q1011C) above, with K180C, G181R, C184Q, S252G, N253W, E256D counted along it
Procedure, shortened: as §1

PUM1 PUF domain R3-LYV = PUM1 PUF domain R3-LYV (Homo sapiens, UniProt Q14671 828-1176, C935L;R936Y;Q939V)
PUM1 PUF domain R3-LYV, sequence (Q14671 828-1176 C935L/R936Y/Q939V): as the sequence (Q14671 828-1176 C1007K/R1008G/Q1011C) above, with C108L, R109Y, Q112V, K180C, G181R, C184Q counted along it
Procedure, shortened: as §1

PUM1 PUF domain R8-PYA = PUM1 PUF domain R8-PYA (Homo sapiens, UniProt Q14671 828-1176, N1122P;Q1126A)
Procedure, shortened: as §1

PUM1 PUF domain R4-RHS = PUM1 PUF domain R4-RHS (Homo sapiens, UniProt Q14671 828-1176, N971R;Q975S)
Procedure, shortened: as §1

PUM1 PUF domain R3-IYG = PUM1 PUF domain R3-IYG (Homo sapiens, UniProt Q14671 828-1176, C935I;R936Y;Q939G)
Procedure, shortened: as §1

PUM1 PUF domain R3-RMR = PUM1 PUF domain R3-RMR (Homo sapiens, UniProt Q14671 828-1176, C935R;R936M;Q939R)
PUM1 PUF domain R3-RMR, sequence (Q14671 828-1176 C935R/R936M/Q939R): as the sequence (Q14671 828-1176 C1007K/R1008G/Q1011C) above, with C108R, R109M, Q112R, K180C, G181R, C184Q counted along it
Procedure, shortened: as §1

PUM1 PUF domain R6-TFC = target: T1, PUM1 PUF domain R6-TFC (Homo sapiens, UniProt Q14671 828-1176, N1043T;Y1044F;Q1047C)
T1 sequence: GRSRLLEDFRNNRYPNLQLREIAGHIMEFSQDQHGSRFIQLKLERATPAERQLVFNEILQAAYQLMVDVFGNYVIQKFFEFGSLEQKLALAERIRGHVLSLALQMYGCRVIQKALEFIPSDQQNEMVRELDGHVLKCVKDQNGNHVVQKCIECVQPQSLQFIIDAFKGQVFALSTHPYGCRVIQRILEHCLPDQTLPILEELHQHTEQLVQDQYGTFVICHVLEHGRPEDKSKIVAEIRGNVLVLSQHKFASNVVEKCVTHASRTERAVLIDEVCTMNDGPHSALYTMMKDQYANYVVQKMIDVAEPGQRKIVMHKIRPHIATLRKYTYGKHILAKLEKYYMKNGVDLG
Procedure, shortened: as §1

PUM1 PUF domain R5-RPN = PUM1 PUF domain R5-RPN (Homo sapiens, UniProt Q14671 828-1176, C1007R;R1008P;Q1011N)
PUM1 PUF domain R5-RPN, sequence (Q14671 828-1176 C1007R/R1008P/Q1011N): as the sequence (Q14671 828-1176 C1007K/R1008G/Q1011C) above, with K180R, G181P, C184N counted along it
Procedure, shortened: as §1

PUM1 PUF domain R5-KTS = PUM1 PUF domain R5-KTS (Homo sapiens, UniProt Q14671 828-1176, C1007K;R1008T;Q1011S)
PUM1 PUF domain R5-KTS, sequence (Q14671 828-1176 C1007K/R1008T/Q1011S): as the sequence (Q14671 828-1176 C1007K/R1008G/Q1011C) above, with G181T, C184S counted along it
Procedure, shortened: as §1

PUM1 PUF domain R1-RAV = PUM1 PUF domain R1-RAV (Homo sapiens, UniProt Q14671 828-1176, S863R;R864A;Q867V)
PUM1 PUF domain R1-RAV, sequence (Q14671 828-1176 S863R/R864A/Q867V): as the sequence (Q14671 828-1176 C1007K/R1008G/Q1011C) above, with S36R, R37A, Q40V, K180C, G181R, C184Q counted along it
Procedure, shortened: as §1

PUM1 PUF domain R1-GWR = PUM1 PUF domain R1-GWR (Homo sapiens, UniProt Q14671 828-1176, S863G;R864W;Q867R)
PUM1 PUF domain R1-GWR, sequence (Q14671 828-1176 S863G/R864W/Q867R): as the sequence (Q14671 828-1176 C1007K/R1008G/Q1011C) above, with S36G, R37W, Q40R, K180C, G181R, C184Q counted along it
Procedure, shortened: as §1

PUM1 PUF domain R1-TIE = PUM1 PUF domain R1-TIE (Homo sapiens, UniProt Q14671 828-1176, S863T;R864I;Q867E)
Procedure, shortened: as §1

PUM1 PUF domain R8-FHR = PUM1 PUF domain R8-FHR (Homo sapiens, UniProt Q14671 828-1176, N1122F;Y1123H;Q1126R)
Procedure, shortened: as §1

PUM1 PUF domain R7-SHP = PUM1 PUF domain R7-SHP (Homo sapiens, UniProt Q14671 828-1176, N1080H;E1083P)
PUM1 PUF domain R7-SHP, sequence (Q14671 828-1176 N1080H/E1083P): as the sequence (Q14671 828-1176 C1007K/R1008G/Q1011C) above, with K180C, G181R, C184Q, N253H, E256P counted along it
Procedure, shortened: as §1

PUM1 PUF domain R7-SRP = PUM1 PUF domain R7-SRP (Homo sapiens, UniProt Q14671 828-1176, N1080R;E1083P)
Procedure, shortened: as §1

PUM1 PUF domain R5-RHD = PUM1 PUF domain R5-RHD (Homo sapiens, UniProt Q14671 828-1176, C1007R;R1008H;Q1011D)
Procedure, shortened: as §1

PUM1 PUF domain R3-NSL, sequence (Q14671 828-1176 C935N/R936S/Q939L): as the sequence (Q14671 828-1176 C1007K/R1008G/Q1011C) above, with C108N, R109S, Q112L, K180C, G181R, C184Q counted along it

GGCUAGAACUAGUGGAUCCCCCGGCGCCCGGCGGCUCGAGCCCGGGUAAGUGUAAAUAGUCUGCAUGCCGCCGGGCGCCAUGCCUGCAGGUCGACUCUAGAAAACAUG
binding signal (PUM1 PUF domain R3-NSL): 2.4 log2 enrichment (interaction score) | binding signal (PUM1 PUF domain R5-KGC): 1.52 log2 enrichment (interaction score) | binding signal (PUM1 PUF domain R7-GWD): 2.68 log2 enrichment (interaction score) | binding signal (PUM1 PUF domain R3-LYV): 4.4 log2 enrichment (interaction score) | binding signal (PUM1 PUF domain R8-PYA): 2.27 log2 enrichment (interaction score) | binding signal (PUM1 PUF domain R4-RHS): 2.87 log2 enrichment (interaction score) | binding signal (PUM1 PUF domain R3-IYG): 4.83 log2 enrichment (interaction score)

GGCUAGAACUAGUGGAUCCCCCGGCGCCCGGCGGCUCGAGCCCGGGUAAGUGUAAUUAGUCUGCAUGCCGCCGGGCGCCAUGCCUGCAGGUCGACUCUAGAAAACAUG
binding signal (PUM1 PUF domain R3-RMR): 4.19 log2 enrichment (interaction score) | binding signal (PUM1 PUF domain R3-LYV): 5.79 log2 enrichment (interaction score)

GGCUAGAACUAGUGGAUCCCCCGGCGCCCGGCGGCUCGAGCCCGGGUAAGUGAAAAUAGUCUGCAUGCCGCCGGGCGCCAUGCCUGCAGGUCGACUCUAGAAAACAUG
binding signal (PUM1 PUF domain R6-TFC): 5.07 log2 enrichment (interaction score)

GGCUAGAACUAGUGGAUCCCCCGGCGCCCGGCGGCUCGAGCCCGGGUAAGUGUUAAUAGUCUGCAUGCCGCCGGGCGCCAUGCCUGCAGGUCGACUCUAGAAAACAUG
binding signal (PUM1 PUF domain R5-KGC): 3.36 log2 enrichment (interaction score) | binding signal (PUM1 PUF domain R5-RPN): 3.03 log2 enrichment (interaction score) | binding signal (PUM1 PUF domain R5-KTS): 1.52 log2 enrichment (interaction score)

GGCUAGAACUAGUGGAUCCCCCGGCGCCCGGCGGCUCGAGCCCGGGUAAGUGUAAAUUGUCUGCAUGCCGCCGGGCGCCAUGCCUGCAGGUCGACUCUAGAAAACAUG
binding signal (PUM1 PUF domain R1-RAV): 2.63 log2 enrichment (interaction score) | binding signal (PUM1 PUF domain R1-GWR): 4.28 log2 enrichment (interaction score) | binding signal (PUM1 PUF domain R1-TIE): 4.28 log2 enrichment (interaction score)

GGCUAGAACUAGUGGAUCCCCCGGCGCCCGGCGGCUCGAGCCCGGGUAAGCGUAAAUAGUCUGCAUGCCGCCGGGCGCCAUGCCUGCAGGUCGACUCUAGAAAACAUG
binding signal (PUM1 PUF domain R8-FHR): 3.71 log2 enrichment (interaction score)

GGCUAGAACUAGUGGAUCCCCCGGCGCCCGGCGGCUCGAGCCCGGGUAAGUGUACAUAGUCUGCAUGCCGCCGGGCGCCAUGCCUGCAGGUCGACUCUAGAAAACAUG
binding signal (PUM1 PUF domain R4-RHS): 2.12 log2 enrichment (interaction score)

GGCUAGAACUAGUGGAUCCCCCGGCGCCCGGCGGCUCGAGCCCGGGUAAGUGUAAAUCGUCUGCAUGCCGCCGGGCGCCAUGCCUGCAGGUCGACUCUAGAAAACAUG
binding signal (PUM1 PUF domain R1-RAV): 0.85 log2 enrichment (interaction score) | binding signal (PUM1 PUF domain R1-GWR): 7.05 log2 enrichment (interaction score)

GGCUAGAACUAGUGGAUCCCCCGGCGCCCGGCGGCUCGAGCCCGGGUAAGUCUAAAUAGUCUGCAUGCCGCCGGGCGCCAUGCCUGCAGGUCGACUCUAGAAAACAUG
binding signal (PUM1 PUF domain R7-SHP): 3.63 log2 enrichment (interaction score)

GGCUAGAACUAGUGGAUCCCCCGGCGCCCGGCGGCUCGAGCCCGGGUAAGUUUAAAUAGUCUGCAUGCCGCCGGGCGCCAUGCCUGCAGGUCGACUCUAGAAAACAUG
binding signal (PUM1 PUF domain R7-SRP): 3.52 log2 enrichment (interaction score)

GGCUAGAACUAGUGGAUCCCCCGGCGCCCGGCGGCUCGAGCCCGGGUAAGUGUAACUAGUCUGCAUGCCGCCGGGCGCCAUGCCUGCAGGUCGACUCUAGAAAACAUG
binding signal (PUM1 PUF domain R3-IYG): 0.48 log2 enrichment (interaction score)

GGCUAGAACUAGUGGAUCCCCCGGCGCCCGGCGGCUCGAGCCCGGGUAAGUGUCAAUAGUCUGCAUGCCGCCGGGCGCCAUGCCUGCAGGUCGACUCUAGAAAACAUG
binding signal (PUM1 PUF domain R5-KTS): 2.89 log2 enrichment (interaction score)

GGCUAGAACUAGUGGAUCCCCCGGCGCCCGGCGGCUCGAGCCCGGGUAAGUGUAAGUAGUCUGCAUGCCGCCGGGCGCCAUGCCUGCAGGUCGACUCUAGAAAACAUG
binding signal (PUM1 PUF domain R3-RMR): 1.31 log2 enrichment (interaction score) | binding signal (PUM1 PUF domain R3-LYV): 4.97 log2 enrichment (interaction score)

GGCUAGAACUAGUGGAUCCCCCGGCGCCCGGCGGCUCGAGCCCGGGUAAGUGUGAAUAGUCUGCAUGCCGCCGGGCGCCAUGCCUGCAGGUCGACUCUAGAAAACAUG
binding signal (PUM1 PUF domain R5-RHD): 5.63 log2 enrichment (interaction score)
